# Bioassay records from PubChem BioAssay.
# An excerpt weighted towards active compounds, which were near 5.7% of everything screened.
# BAZ2B block = inhibitors of human BAZ2B bromodomain | Q9UIF8 | AlphaScreen BAZ2B-H3K14Ac peptide displacement | Potency, µM (doses to about 114 µM), for the others: at the top dose activity change, negative = inhibition, actives largely listed as inhibitors | actives 4.4% (n = 360,000) | AID 504333; also: potency is read from the fitted curve at half-maximal effect; % is scaled to controls: 0 for no effect and ±100 for the full control effect; nearly all actives have a fitted effect of over 60% in size
#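 Complex of BAZ2B and biotin-H3K14Ac (50 nM apiece) forms over 30 min at RT, then faces library compounds up to 110 uM for another 30 min; AlphaScreen beads added, 20 min dark incubation, luminescence read.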
# L3MBTL1 block = L3MBTL1 (human) inhibition | Potency, µM (series often up to 57.1 µM), for the others: at the highest dose activity, negative = inhibition, hits mostly inhibitors | AlphaScreen L3MBTL1–H3K9me1 peptide binding | AID 485360 | actives 0.66% (n = 230,000); also: potency is read from the fitted curve at half-maximal effect; % is scaled to controls: 0 for no effect and ±100 for the full control effect; nearly all actives have a fitted effect of over 60% in size
#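 L3MBTL1 (50 nM) pre-complexed 30 min with biotinylated H3(1-15)K9me1 peptide (75 nM), then compounds added for 30 min at room temperature; AlphaScreen streptavidin donor/nickel chelate acceptor beads (10 ug/mL final) read after 30 min dark incubation.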
# KDM4E inh = blocks human JMJD2E demethylase activity; B2RXH2; JMJD2E catalytic domain, FDH-coupled NADH fluorescence (FDH is formaldehyde dehydrogenase); Potency, µM (doses to about 57.1 µM), for inactives: top-dose activity change, negative = inhibition, usual class: inhibitors; actives 1.6% (n = 230,000); AID 2147; active = well fitted inhibition curve with a large enough effect, not every such curve was filed as active; inconclusive = small, poorly fitted or top-dose-only effect, or another doubt; inactive = no such curve, though single readings can be large or run the other way;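 also: potency is read from the fitted curve at half-maximal effect; 0% = wells with enzyme and -100% = buffer wells without enzyme; nearly all actives have a fitted effect of over 50% in size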
# JMJD2A Tudor = blocks the human JMJD2A Tudor domain. O75164. AlphaScreen JMJD2A-Tudor / H3K4me3 peptide binding. Potency, µM (titrated, usually from 114 µM), for inactives: at the top dose activity change, negative = inhibition, actives largely listed as inhibitors. actives 4.4% (n = 390,000); also: potency is read from the fitted curve at half-maximal effect; % is scaled to controls: 0 for no effect and ±100 for the full control effect; nearly all actives have a fitted effect of over 50% in size
# PI5P4Ka inh = blocks human PI5P4K alpha kinase activity. P48426. PI5P4Kalpha enzyme, ADP-Glo luminescence, 60 min; active compounds read low. max response, %. actives 1.2% (n = 330,000); active = max response of -50% or lower; inconclusive = between -30% and -50%; inactive = -30% or higher; also: value at the top dose of about 77 µM; % is scaled to controls: 0 for no effect and ±100 for the full control effect
#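 Luminescence from ADP-Glo served as readout of PI5P4Kalpha activity in a qHTS format. Reaction: enzyme, substrate, compound, ATP at 5 microM final, 60 min at RT.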
# HP1b chromo inh = inhibitors of HP1-beta chromodomain binding to methylated histone tails. P83916. AlphaScreen HP1-beta / biotin-H3K9me3 peptide binding. Potency, µM (doses to about 114 µM), without a hit: top-dose activity change, negative = inhibition, hits mostly inhibitors. actives 0.56% (n = 390,000). AID 540317; also: potency is read from the fitted curve at half-maximal effect; nearly all actives have a fitted effect of over 70% in size
#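 Compound inhibition of the preformed complex between 50 nM HP1-beta and 50 nM biotinylated H3K9me3 peptide was read by AlphaScreen. Buffer was PBS pH 7.4 with 0.01% Tween-20. Incubations ran 30 min at room temperature, with 10 ug/mL donor/acceptor beads.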
# * = called active by the depositor; ? = inconclusive; / = no result shown; [ ] = another dose, or the depositor's remark. Unless noted, calls follow the shape of the dose curve; as a rule, active = well fitted inhibition curve with a large enough effect; inconclusive = small, poorly fitted or top-dose-only effect; inactive = no such curve, though single readings can be large or run the other way.
SMILES,BAZ2B block,L3MBTL1 block,KDM4E inh,JMJD2A Tudor,PI5P4Ka inh,HP1b chromo inh
NC(=O)CC[C@H](NC(=O)c1ccc(F)cc1)C(=O)OCC(=O)NCc1ccc(F)cc1,0%,5%,11%,14µM*,-17,-9%
CC(=O)Nc1ccccc1OC1=N[S+](=O)([O-])c2ccccc21,/,/,/,-10%,/,/
COc1ccc(F)cc1-c1cc(NC=O)c2ncc(-c3cc(OC)c(OC)c(OC)c3)n2c1,/,/,/,/,-14,/
Cc1ccc(-n2nnnc2-c2cnoc2-c2cccc(F)c2)cc1,28%,14%,4%,16µM*,-24,22%
CCCCCCCCCCCCCCCCCC(=O)OC(CC(=O)O)C[N+](C)(C)C (stereo unspecified),/,/,10%,/,/,/
O=C1ON=C(c2ccc(Cl)c([N+](=O)[O-])c2)/C1=C/c1cccc([N+](=O)[O-])c1O,6%,-7%,/,20µM*,-6,7%
CC1=NN(c2ccccc2)C(=O)/C1=C\c1cn(C)c2ccccc12,3.5µM*,?,-13%,8.9µM*,0,16µM*
COC(=O)c1sccc1S(=O)(=O)N(CC(=O)NCc1ccc(F)cc1)c1ccccc1,-10%,/,/,-12%,/,12%
CCOC(=O)c1sc(N)c(C(=O)Nc2ccccc2OC)c1C,?,6%,-18%,56µM*,-26,5.6µM*
O=C(COC(=O)COc1ccccc1F)Nc1ccc(Cl)cn1,4%,4%,-1%,-1%,3,33%
Brc1ccc(CSc2nccn2-c2ccccc2)cc1,40µM*,?,-5%,56µM*,10,?
O=c1[nH]cnc2nc(-c3ccccc3)c(-c3ccccc3)nc12,-7%,2%,3.2µM*,-1%,-2,32%
CCCN1CCC(N2CCN(c3ccc([N+](=O)[O-])cc3)CC2)CC1,45µM*,2%,/,20µM*,2,?
COc1ccc(CCNC(=O)c2cnn(-c3cccc(C)c3)c2C2CCN(C(=O)OC(C)(C)C)CC2)cc1OC,0%[57.1 µM],/,/,-24%,/,1%
CC1CCN(S(=O)(=O)c2ccc3c(c2)CCN3)CC1,-25%,/,/,-25%,/,39%
COc1ccccc1-c1nn2c(-c3ccco3)nnc2s1,?,?,-9%,?,/,0%
CCOC(=O)N1CCN(C(=O)CSc2nnc3[nH]c(=O)c(C)c(C)n23)CC1,-3%,4%,/,-1%,-9,35%
COc1cc(NC(=O)Cn2ccn(Cc3ccccc3OC)c(=O)c2=O)cc(OC)c1,2%,/,/,-2%,/,5%
Cc1oc(-c2ccc(Cl)cc2)nc1CS(=O)CC(=O)N1CCN(c2cccc(C(F)(F)F)c2)CC1 (stereo unspecified),-5%,/,/,?,/,0%
O=C(CSc1n[nH]c(-c2ccncc2)n1)Nc1ccccn1,?,/,-9%,56µM*,-5,19%
CCc1ccc(NC(=O)c2sc3nc4n(c(=O)c3c2C)CCC4)cc1,-17%,/,/,-16%,-3,21%[57 µM]
Nc1ccc(S(=O)(=O)c2cc(O)c3ccccc3c2O)cc1,/,/,/,45µM*,-78*,13µM*
Cc1csc(=Nc2ccc(S(=O)(=O)N3CCOCC3)cc2)n1Cc1ccco1,/,?,-15%,?,-8,?
CCn1c(=O)n(CC)c2cc(N3CCCC3)c(NC(=O)c3ccccc3F)cc21,?,/,/,56µM*,-1,?
COc1ccc(-c2nc3ccc(NC(C)=O)cc3c(=O)n2Cc2cccc(Cl)c2)cc1COc1ccc(NC(C)=O)cc1,/,/,/,79µM*,/,-5%
O=C(c1cccc([N+](=O)[O-])c1)N1CCOCC1,1%,12%,?,-6%,-2,46%
O=C(COC(=O)c1ccc(Br)o1)Nc1ncc(Cl)cc1Cl,50µM*,/,15%,?,?,11%
Cc1nc(-c2ccc(S(=O)(=O)N3CCN(c4ccccc4F)CC3)cc2)co1,-34%,/,/,?,/,5%[57 µM]
